Common to all, as to assay: PBM; 200 nM protein, PBS
What all share (conditions): dsDNA, one strand shown

The target in test [1] is T1, VENTX (Homo sapiens, UniProt O95231 78-163, R121Q).
T1 sequence: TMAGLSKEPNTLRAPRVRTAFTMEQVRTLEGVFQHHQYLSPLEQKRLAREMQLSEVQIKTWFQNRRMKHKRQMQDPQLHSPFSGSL

In a further test the target is ALX4 (Homo sapiens, UniProt Q9H161 200-286).
Test [2] has as its target PRRX1 (Homo sapiens, UniProt P54821 80-166, F113S).
The target of test [3] is HOXA2 (Homo sapiens, UniProt O43364 129-215, R185T).
Chain of HOXA2 (Homo sapiens, UniProt O43364 129-215, R185T) (O43364 129-215 R185T): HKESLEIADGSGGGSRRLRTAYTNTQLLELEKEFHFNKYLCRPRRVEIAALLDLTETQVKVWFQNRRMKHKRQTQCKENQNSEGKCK
For test [4], the target named is T2, PAX4 (Homo sapiens, UniProt O43316 9-242, R200Q).
T2 sequence: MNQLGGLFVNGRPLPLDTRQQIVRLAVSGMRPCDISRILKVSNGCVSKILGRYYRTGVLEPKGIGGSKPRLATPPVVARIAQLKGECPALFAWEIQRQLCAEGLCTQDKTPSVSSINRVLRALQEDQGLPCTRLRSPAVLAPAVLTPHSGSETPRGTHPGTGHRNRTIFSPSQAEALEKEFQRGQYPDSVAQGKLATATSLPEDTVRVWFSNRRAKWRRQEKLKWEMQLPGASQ

Test [5] deals with MSX2 (Homo sapiens, UniProt P35548 130-214).
Chain of MSX2 (Homo sapiens, UniProt P35548 130-214) (P35548 130-214): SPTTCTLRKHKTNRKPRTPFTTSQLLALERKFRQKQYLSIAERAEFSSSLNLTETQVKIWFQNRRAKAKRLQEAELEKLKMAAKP
The target in test [6] is MSX2 (Homo sapiens, UniProt P35548 130-214, F161Y).
Chain of MSX2 (Homo sapiens, UniProt P35548 130-214, F161Y) (P35548 130-214 F161Y): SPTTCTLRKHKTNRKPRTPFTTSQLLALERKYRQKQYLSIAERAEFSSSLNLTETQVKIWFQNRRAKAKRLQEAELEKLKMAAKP
Test [7] deals with PRRX1 (Homo sapiens, UniProt P54821 80-166).
Chain of PRRX1 (Homo sapiens, UniProt P54821 80-166) (P54821 80-166): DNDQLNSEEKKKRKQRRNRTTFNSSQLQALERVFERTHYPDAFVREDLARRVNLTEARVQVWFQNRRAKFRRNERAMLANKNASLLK
Test [8] deals with T3, PAX4 (Homo sapiens, UniProt O43316 9-242, R200K).
T3 sequence: T2 sequence with Q192K

Test [9] addresses T4, VENTX (Homo sapiens, UniProt O95231 78-163, Y115F).
T4 sequence: T1 sequence with Y38F, Q44R

In test [10] the target is T5, PAX4 (Homo sapiens, UniProt O43316 9-242).
T5 sequence: T2 sequence with Q192R

Test [11] deals with T6, PAX4 (Homo sapiens, UniProt O43316 9-242, F177V).
T6 sequence: T2 sequence with F169V, Q192R

In test [12] the target is T7, PAX4 (Homo sapiens, UniProt O43316 9-242, F177Y).
T7 sequence: T2 sequence with F169Y, Q192R

Test [13] has as its target VAX1 (Homo sapiens, UniProt Q5SQQ9 86-172, T142I).
Test [14] has as its target VAX1 (Homo sapiens, UniProt Q5SQQ9 86-172, K157R).
The target of test [15] is HOXA4 (Homo sapiens, UniProt Q00056 201-287, R217L).
Chain of HOXA4 (Homo sapiens, UniProt Q00056 201-287, R217L) (Q00056 201-287 R217L): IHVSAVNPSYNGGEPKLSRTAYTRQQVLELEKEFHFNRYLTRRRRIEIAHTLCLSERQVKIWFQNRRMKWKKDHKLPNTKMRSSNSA
Test [16] addresses HOXA4 (Homo sapiens, UniProt Q00056 201-287, W262F).
The target in test [17] is HOXA2 (Homo sapiens, UniProt O43364 129-215, R185K).
Chain of HOXA2 (Homo sapiens, UniProt O43364 129-215, R185K) (O43364 129-215 R185K): as the sequence (O43364 129-215 R185T) above, with T57K counted along it

The record followed here is publication PMC11006913.

Where a chain is given by its changes, count along the chain named.

Chain of ALX4 (Q9H161 200-286): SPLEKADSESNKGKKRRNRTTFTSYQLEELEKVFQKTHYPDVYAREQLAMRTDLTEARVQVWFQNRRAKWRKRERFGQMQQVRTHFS
Chain of VAX1 (Homo sapiens, UniProt Q5SQQ9 86-172, K157R) (Q5SQQ9 86-172 K157R): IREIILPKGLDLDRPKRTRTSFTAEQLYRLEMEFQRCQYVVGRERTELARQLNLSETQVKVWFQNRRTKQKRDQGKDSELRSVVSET
Chain of PRRX1 (Homo sapiens, UniProt P54821 80-166, F113S) (P54821 80-166 F113S): as the sequence (P54821 80-166) above, with F34S counted along it
Chain of VAX1 (Homo sapiens, UniProt Q5SQQ9 86-172, T142I) (Q5SQQ9 86-172 T142I): as the sequence (Q5SQQ9 86-172 K157R) above, with T57I, R72K counted along it
Chain of HOXA4 (Homo sapiens, UniProt Q00056 201-287, W262F) (Q00056 201-287 W262F): as the sequence (Q00056 201-287 R217L) above, with L17R, W62F counted along it

For the sequence TAATTGGA, the binding signal in the test with VENTX [1] was 11.7 upbm affinity estimate (log intensity, higher = more binding, comparable within an allelic series); in the test with ALX4, 14 upbm affinity estimate (log intensity, higher = more binding, comparable within an allelic series); with PRRX1 [2], 11.4 upbm affinity estimate (log intensity, higher = more binding, comparable within an allelic series); in the test with HOXA2 [3], 12.5 upbm affinity estimate (log intensity, higher = more binding, comparable within an allelic series); with PAX4 [4], 12 upbm affinity estimate (log intensity, higher = more binding, comparable within an allelic series); with MSX2 [5] it was 14 upbm affinity estimate (log intensity, higher = more binding, comparable within an allelic series). Besides, the binding signal is 13.6 upbm affinity estimate (log intensity, higher = more binding, comparable within an allelic series) with MSX2 [6] and 13.4 upbm affinity estimate (log intensity, higher = more binding, comparable within an allelic series) in the test with PRRX1 [7].
As for CCCAATTA, the binding signal is 11.7 upbm affinity estimate (log intensity, higher = more binding, comparable within an allelic series) with VENTX [1]; 13.9 upbm affinity estimate (log intensity, higher = more binding, comparable within an allelic series) with ALX4; 11.6 upbm affinity estimate (log intensity, higher = more binding, comparable within an allelic series) with PAX4 [8]; 11.3 upbm affinity estimate (log intensity, higher = more binding, comparable within an allelic series) with PRRX1 [2]; 11.5 upbm affinity estimate (log intensity, higher = more binding, comparable within an allelic series) with VENTX [9]; 12.1 upbm affinity estimate (log intensity, higher = more binding, comparable within an allelic series) in the test with PAX4 [10]. The binding signal in the test with HOXA2 [3] was 12.5 upbm affinity estimate (log intensity, higher = more binding, comparable within an allelic series); with PAX4 [4], 11.9 upbm affinity estimate (log intensity, higher = more binding, comparable within an allelic series); with PAX4 [11], 10.4 upbm affinity estimate (log intensity, higher = more binding, comparable within an allelic series); in the test with MSX2 [5], 14 upbm affinity estimate (log intensity, higher = more binding, comparable within an allelic series); with PAX4 [12], 10.8 upbm affinity estimate (log intensity, higher = more binding, comparable within an allelic series); with MSX2 [6] it was 13.7 upbm affinity estimate (log intensity, higher = more binding, comparable within an allelic series). Moreover, the binding signal in the test with VAX1 [13] is 12.3 upbm affinity estimate (log intensity, higher = more binding, comparable within an allelic series); with PRRX1 [7], 13.4 upbm affinity estimate (log intensity, higher = more binding, comparable within an allelic series); with VAX1 [14] it was 12.6 upbm affinity estimate (log intensity, higher = more binding, comparable within an allelic series).
With CCGAGCGG, the binding signal is 9.78 upbm affinity estimate (log intensity, higher = more binding, comparable within an allelic series) with HOXA4 [15] and 9.89 upbm affinity estimate (log intensity, higher = more binding, comparable within an allelic series) with HOXA4 [16].
Turning to AATTAGAT, the binding signal with ALX4 was 13.7 upbm affinity estimate (log intensity, higher = more binding, comparable within an allelic series); with PAX4 [8], 11.7 upbm affinity estimate (log intensity, higher = more binding, comparable within an allelic series); in the test with PRRX1 [2], 11.1 upbm affinity estimate (log intensity, higher = more binding, comparable within an allelic series); with PAX4 [10] it was 12.2 upbm affinity estimate (log intensity, higher = more binding, comparable within an allelic series); with PAX4 [4], 12 upbm affinity estimate (log intensity, higher = more binding, comparable within an allelic series); with PAX4 [11], 10.6 upbm affinity estimate (log intensity, higher = more binding, comparable within an allelic series). The binding signal is 10.9 upbm affinity estimate (log intensity, higher = more binding, comparable within an allelic series) with PAX4 [12] and 13.3 upbm affinity estimate (log intensity, higher = more binding, comparable within an allelic series) in the test with PRRX1 [7].
For GACAATTA, the binding signal with PRRX1 [2] was 11 upbm affinity estimate (log intensity, higher = more binding, comparable within an allelic series); with MSX2 [5], 13.8 upbm affinity estimate (log intensity, higher = more binding, comparable within an allelic series); in the test with MSX2 [6] it was 13.4 upbm affinity estimate (log intensity, higher = more binding, comparable within an allelic series); in the test with PRRX1 [7], 13.2 upbm affinity estimate (log intensity, higher = more binding, comparable within an allelic series).
For the sequence CAATTAGA, the binding signal with VENTX [1] is 11.8 upbm affinity estimate (log intensity, higher = more binding, comparable within an allelic series); with ALX4 it was 13.8 upbm affinity estimate (log intensity, higher = more binding, comparable within an allelic series); with PRRX1 [2], 10.9 upbm affinity estimate (log intensity, higher = more binding, comparable within an allelic series); in the test with HOXA2 [3] it was 12.5 upbm affinity estimate (log intensity, higher = more binding, comparable within an allelic series); with MSX2 [5], 13.8 upbm affinity estimate (log intensity, higher = more binding, comparable within an allelic series); with MSX2 [6], 13.4 upbm affinity estimate (log intensity, higher = more binding, comparable within an allelic series). Also, the binding signal in the test with VAX1 [13] was 12.2 upbm affinity estimate (log intensity, higher = more binding, comparable within an allelic series); in the test with PRRX1 [7], 13.2 upbm affinity estimate (log intensity, higher = more binding, comparable within an allelic series); in the test with VAX1 [14] it was 12.3 upbm affinity estimate (log intensity, higher = more binding, comparable within an allelic series).
Turning to CAAATTAA, the binding signal with ALX4 was 13.7 upbm affinity estimate (log intensity, higher = more binding, comparable within an allelic series); with PAX4 [8], 11.8 upbm affinity estimate (log intensity, higher = more binding, comparable within an allelic series); in the test with PRRX1 [2], 11 upbm affinity estimate (log intensity, higher = more binding, comparable within an allelic series); with PAX4 [10], 12.4 upbm affinity estimate (log intensity, higher = more binding, comparable within an allelic series); with PAX4 [4], 12.2 upbm affinity estimate (log intensity, higher = more binding, comparable within an allelic series); with PAX4 [11], 10.5 upbm affinity estimate (log intensity, higher = more binding, comparable within an allelic series). Besides, the binding signal with PAX4 [12] was 11.1 upbm affinity estimate (log intensity, higher = more binding, comparable within an allelic series); with PRRX1 [7], 13.2 upbm affinity estimate (log intensity, higher = more binding, comparable within an allelic series).
For the sequence AATTAGTG, the binding signal was 11.9 upbm affinity estimate (log intensity, higher = more binding, comparable within an allelic series) in the test with VENTX [1]; 13.9 upbm affinity estimate (log intensity, higher = more binding, comparable within an allelic series) with ALX4; 11.8 upbm affinity estimate (log intensity, higher = more binding, comparable within an allelic series) in the test with PAX4 [8]; 11.2 upbm affinity estimate (log intensity, higher = more binding, comparable within an allelic series) with PRRX1 [2]; 11.7 upbm affinity estimate (log intensity, higher = more binding, comparable within an allelic series) with VENTX [9]; 12.4 upbm affinity estimate (log intensity, higher = more binding, comparable within an allelic series) with PAX4 [10]. In addition, the binding signal was 12.8 upbm affinity estimate (log intensity, higher = more binding, comparable within an allelic series) with HOXA2 [3]; 12.3 upbm affinity estimate (log intensity, higher = more binding, comparable within an allelic series) in the test with PAX4 [4]; 13.1 upbm affinity estimate (log intensity, higher = more binding, comparable within an allelic series) with HOXA2 [17]; 10.6 upbm affinity estimate (log intensity, higher = more binding, comparable within an allelic series) in the test with PAX4 [11]; 13.5 upbm affinity estimate (log intensity, higher = more binding, comparable within an allelic series) in the test with MSX2 [5]; 11.1 upbm affinity estimate (log intensity, higher = more binding, comparable within an allelic series) with PAX4 [12]. Further, the binding signal is 13.2 upbm affinity estimate (log intensity, higher = more binding, comparable within an allelic series) with MSX2 [6]; 12.6 upbm affinity estimate (log intensity, higher = more binding, comparable within an allelic series) with VAX1 [13]; 11.6 upbm affinity estimate (log intensity, higher = more binding, comparable within an allelic series) with HOXA4 [16]; 13.3 upbm affinity estimate (log intensity, higher = more binding, comparable within an allelic series) with PRRX1 [7]; 12.8 upbm affinity estimate (log intensity, higher = more binding, comparable within an allelic series) with VAX1 [14].
On to AACTAATT, for which the binding signal in the test with ALX4 is 13.7 upbm affinity estimate (log intensity, higher = more binding, comparable within an allelic series); with PRRX1 [2], 11.1 upbm affinity estimate (log intensity, higher = more binding, comparable within an allelic series); in the test with MSX2 [5], 13.3 upbm affinity estimate (log intensity, higher = more binding, comparable within an allelic series); in the test with MSX2 [6], 12.9 upbm affinity estimate (log intensity, higher = more binding, comparable within an allelic series); with PRRX1 [7], 13.3 upbm affinity estimate (log intensity, higher = more binding, comparable within an allelic series).
With AATTAAGG, the binding signal in the test with ALX4 was 13.6 upbm affinity estimate (log intensity, higher = more binding, comparable within an allelic series).
